Measured values as given in the supplement of paper PMC4466140.

B1: unnamed (peptide)
chain: KRKRFNLLLPKPYLT

molecular target: AgAbp1; assay: SPOT peptide array binding signal intensity (averaged, normalized) (arbitrary units (background-subtracted, floor 0; scale differs between SH3 domains)); higher = stronger binding of the SH3 domain to the peptide
Experimental: (§1)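 GST-tagged SH3 domains from S. cerevisiae (Sc), A. gossypii (Ag), C. albicans (Ca) and S. pombe (Sp) were incubated at 10 ug/ml overnight at 4 C on cellulose SPOT membranes carrying 292 synthetic 15-mer peptides mined from the S. cerevisiae proteome (cysteines replaced by serines). Binding was detected with anti-GST antibody, HRP secondary and chemiluminescence, quantified with Genespotter, and reported as normalized spot intensities averaged over biological replicates.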

Binder	SPOT peptide array binding signal intensity
B1	46

molecular target: AgBbc1; assay: as above
Experimental: as §1

Binder	SPOT peptide array binding signal intensity
B1	16.5

molecular target: AgBem1-D1; assay: as above
Experimental: as §1

Binder	SPOT peptide array binding signal intensity
B1	136

molecular target: AgBzz1-D1; assay: as above
Experimental: as §1

Binder	SPOT peptide array binding signal intensity
B1	33

molecular target: AgBzz1-D2; assay: as above
Experimental: as §1

Binder	SPOT peptide array binding signal intensity
B1	19.5

molecular target: AgCyk3; assay: as above
Experimental: as §1

Binder	SPOT peptide array binding signal intensity
B1	3

molecular target: AgFus1; assay: as above
Experimental: as §1

Binder	SPOT peptide array binding signal intensity
B1	356

molecular target: AgHof1; assay: as above
Experimental: as §1

Binder	SPOT peptide array binding signal intensity
B1	49.5

molecular target: AgHse1; assay: as above
Experimental: as §1

Binder	SPOT peptide array binding signal intensity
B1	745

molecular target: AgLsb1; assay: as above
Experimental: as §1

Binder	SPOT peptide array binding signal intensity
B1	14.5

molecular target: AgLsb4; assay: as above
Experimental: as §1

Binder	SPOT peptide array binding signal intensity
B1	104

molecular target: AgMyo5; assay: as above
Experimental: as §1

Binder	SPOT peptide array binding signal intensity
B1	0.75

molecular target: AgNbp2; assay: as above
Experimental: as §1

Binder	SPOT peptide array binding signal intensity
B1	99

molecular target: AgRvs167; assay: as above
Experimental: as §1

Binder	SPOT peptide array binding signal intensity
B1	6.17

molecular target: AgSho1; assay: as above
Experimental: as §1

Binder	SPOT peptide array binding signal intensity
B1	58

molecular target: AgSla1-D1-D2; assay: as above
Experimental: as §1

Binder	SPOT peptide array binding signal intensity
B1	578

molecular target: AgSla1-D3; assay: as above
Experimental: as §1

Binder	SPOT peptide array binding signal intensity
B1	4

molecular target: CaAbp1-D1; assay: as above
Experimental: as §1

Binder	SPOT peptide array binding signal intensity
B1	458

molecular target: CaAbp1-D2; assay: as above
Experimental: as §1

Binder	SPOT peptide array binding signal intensity
B1	418

molecular target: CaBbc1; assay: as above
Experimental: as §1

Binder	SPOT peptide array binding signal intensity
B1	39.5

molecular target: CaBem1-D1; assay: as above
Experimental: as §1

Binder	SPOT peptide array binding signal intensity
B1	31

molecular target: CaBzz1-D1; assay: as above
Experimental: as §1

Binder	SPOT peptide array binding signal intensity
B1	28

molecular target: CaBzz1-D2; assay: as above
Experimental: as §1

Binder	SPOT peptide array binding signal intensity
B1	46.5

molecular target: CaCyk3; assay: as above
Experimental: as §1

Binder	SPOT peptide array binding signal intensity
B1	5

molecular target: CaFus1; assay: as above
Experimental: as §1

Binder	SPOT peptide array binding signal intensity
B1	548

molecular target: CaHof1; assay: as above
Experimental: as §1

Binder	SPOT peptide array binding signal intensity
B1	1.5

molecular target: CaHse1; assay: as above
Experimental: as §1

Binder	SPOT peptide array binding signal intensity
B1	25.5

molecular target: CaLsb1; assay: as above
Experimental: as §1

Binder	SPOT peptide array binding signal intensity
B1	8

molecular target: CaLsb4; assay: as above
Experimental: as §1

Binder	SPOT peptide array binding signal intensity
B1	43.5

molecular target: CaMyo5; assay: as above
Experimental: as §1

Binder	SPOT peptide array binding signal intensity
B1	1

molecular target: CaNbp2; assay: as above
Experimental: as §1

Binder	SPOT peptide array binding signal intensity
B1	192

molecular target: CaRvs167; assay: as above
Experimental: as §1

Binder	SPOT peptide array binding signal intensity
B1	8.5

molecular target: CaRvs167-3; assay: as above
Experimental: as §1

Binder	SPOT peptide array binding signal intensity
B1	692

molecular target: CaSho1; assay: as above
Experimental: as §1

Binder	SPOT peptide array binding signal intensity
B1	592

molecular target: CaSla1-D1-D2; assay: as above
Experimental: as §1

Binder	SPOT peptide array binding signal intensity
B1	1

molecular target: CaSla1-D3; assay: as above
Experimental: as §1

Binder	SPOT peptide array binding signal intensity
B1	6.5

molecular target: ScAbp1; assay: as above
Experimental: as §1

Binder	SPOT peptide array binding signal intensity
B1	24
